Hits are enriched below; roughly 1.4% of the tested compounds scored in any of these assays.
VHR inh abs: VHR1 phosphatase inhibitors, primary screen, biochemical, absorbance, uHTS. recombinant VHR phosphatase, pNPP absorbance. inhibition, % at 13.3 µM. 290,000 tested, 0.52% active; in the data active means inhibition above about 50%
Target sequence (P51452 whole entry, looked up): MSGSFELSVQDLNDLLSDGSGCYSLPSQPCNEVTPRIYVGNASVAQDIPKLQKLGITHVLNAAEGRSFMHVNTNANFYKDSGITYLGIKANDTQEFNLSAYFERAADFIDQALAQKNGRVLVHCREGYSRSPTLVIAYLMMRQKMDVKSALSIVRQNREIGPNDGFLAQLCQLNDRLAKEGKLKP
SARS 3CLpro inh: SARS-CoV 3CLpro protease inhibitors, primary screen, biochemical, quenched FRET; recombinant SARS-CoV 3CLpro, quenched FRET peptide cleavage; Replicase polyprotein 1ab (Severe acute respiratory syndrome coronavirus), P0C6X7; inhibition, % at 6 µM; 290,000 tested, 0.14% active; in the data active means inhibition above about 12%
BJeLR viability: MLPCN primary cell-based screen for lethality selective to Ras in HRASV12 cells; BJeLR (HRASV12) viability, CellTiter-Glo ATP luminescence, 48 h; inhibition, % (concentration not given with the values); 300,000 tested, 0.17% active; AID 1554, 2009; in the data active means inhibition above about 50%
ugtP null kill: growth inhibition of ugtP-null S. aureus, primary screen, RN4220 ugtP deletion, OD600. 330,000 tested, 0.54% active. 16 h. AID 1259309, 2017. growth inhibition, % (no concentration beside the values); in the data active means growth inhibition above about 68%;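 further: plate controls were untreated wells for no effect and antibiotic for full effect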
RN4220 kill: growth inhibition of S. aureus RN4220, primary screen, OD600; inhibition, % (test concentration not listed); 330,000 tested, 0.33% active; 16 h; in the data active means inhibition above about 85%;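 further: plate controls were untreated cells for no effect and reference antibiotic for full effect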
PrPC TRFRET: inhibitors of human cell surface prion protein PrPC, primary screen, cell-based, TR-FRET. Major prion protein (Homo sapiens), P04156. TR-FRET read-out. inhibition, % at 13.8 µM. 370,000 tested, 0.43% active; in the data active means inhibition above about 24%; further: 0% = median of the test wells and 100% = reference compound wells
An asterisk follows results filed as active; nt = no result given.

SMILES | VHR inh abs | SARS 3CLpro inh | BJeLR viability | ugtP null kill | RN4220 kill | PrPC TRFRET
CNC(=O)C1CC1C(NC(=O)CNC(=O)OCc1ccccc1)c1ccccc1 (centres undefined) | nt | nt | nt | 6 | 6 | nt
COc1ccc(CC(=O)Nc2ccc(N3CCCC3)c(C)c2)cc1 | 50* | -6 | -5 | 2 | -6 | 3
COC(=O)C1=C(c2cccc(OCc3ccccc3)c2)CC2CCC1N2C(=O)NCc1ccc2[nH]ccc2c1 (centres undefined) | nt | nt | nt | 5 | -4 | nt
COc1ccc2c(c1)C1C(CO2)C(c2ccccc2)[C@]2(C)C(=O)Nc3ccccc3C(=O)N12 (some centres undefined) | nt | nt | nt | -12 | -5 | nt
Cc1cc2nc3ccc(=[N+](C)C)cc-3sc2cc1N | 32 | -1 | 57* | 44 | 69 | nt
Cc1nnc2n(Cc3ccccc3)c(=O)c3c4c(sc3n12)CCCC4 | 8 | nt | nt | nt | nt | nt
CCN1/C(=C/c2ccc3cc(C)ccc3[n+]2CC)Sc2cc(C)c(C)cc21 | 22 | -35 | nt | 100* | 100* | 1
CC1(C(=O)N2CCC(CO)(Cc3cccc(C(F)(F)F)c3)CC2)CC1 | -2 | 1 | -6 | 2 | 2 | -2
C[n+]1c2n(c3ccccc31)N=C(c1ccccc1)CS2 | 15 | 6 | 9 | -2 | 1 | -8
Cc1cc(C)nc(NS(=O)(=O)c2ccc(NC(=O)CSc3nc4ccccc4[nH]3)cc2)n1 | 7 | -3 | -3 | 4 | 2 | 0
CCn1cc(C(=O)OCC(=O)c2ccc(Cl)cc2)c(=O)c2ccc(C)nc21 | -1 | 0 | 9 | 7 | 12 | -8
O=C(Nc1nnc(C2=COCCO2)o1)c1cccc(C(F)(F)F)c1 | -2 | 0 | 16 | 82 | 95* | 1
CC(C)(C)c1ccc(-c2csc(NNC3=NCCCCC3)n2)cc1 | 55* | -3 | 19 | 1 | 7 | 3
CC1CN(S(=O)(=O)c2ccc(C(=O)Nc3nnc(-c4ccc5c(c4)CCCC5)o3)cc2)CC(C)O1 (centres undefined) | -16 | -3 | 25 | 99* | 99* | -3
O=C(O)/C=C/c1ccc([N+](=O)[O-])o1 | 30 | 0 | 1 | 28 | 3 | -18
CC(C)c1oc(=O)cc2c1C(O)C1OC(=O)[C@@]3(C)CC(O)C(O)[C@@]2(C)C13 (some centres undefined) | nt | nt | nt | -8 | 2 | nt
CCn1c(O)c(C=NNC(=O)c2ccncc2)c(=O)n(CC)c1=S | nt | nt | nt | -1 | 7 | nt
CCc1ccc(C(=O)NC(=S)Nc2ccc(N3CCOCC3)cc2)cc1 | 19 | 0 | 8 | 89* | -3 | 0
CC(C)=CCCC1=CCC(C=NNC(N)=O)C(C)C1 (centres undefined) | nt | nt | nt | 93* | 1 | nt
O=C(Nc1ccccc1OC(F)F)c1ccc(F)cc1 | -8 | 1 | -3 | -2 | -3 | 0
CO[C@@]1(NC(=O)CSCC#N)C(=O)N2C(C(=O)O)=C(CSc3nnnn3C)CSC21 (some centres undefined) | nt | nt | nt | 6 | 3 | nt
c1ccc2nc(-c3nc4ccccc4o3)ccc2c1 | -14 | -2 | 53* | 1 | 2 | -24
COc1ccc(C2C(C#N)=C(N)Oc3cc(N)ccc32)cc1 (centres undefined) | 56* | 3 | -3 | -1 | 4 | -6
O=c1[nH]c(NCCO)nc2c1C1(CCCC1)Cc1ccccc1-2 | 36 | -1 | 6 | -9 | -3 | 2
COc1ccc(CN2CCC3C=CCC(C(=O)N4CCOCC4)C3C2=O)cc1OC (centres undefined) | nt | nt | nt | -2 | 2 | nt
SMILES | VHR inh abs | SARS 3CLpro inh | BJeLR viability | ugtP null kill | RN4220 kill | PrPC TRFRET
CC(=C(CCO)SSCC1CCCO1)N(C=O)Cc1cnc(C)nc1N (centres undefined) | nt | nt | nt | -1 | 10 | nt
CCCCN1C(Nc2ccccc2)=NCC1C (centres undefined) | nt | nt | nt | -7 | 3 | nt
CNC(=S)NN=Cc1ccccc1Cl | nt | nt | nt | -3 | 2 | nt
O=C(O)c1cc(-c2ccc(-c3c(-c4ccc5c(c4)OCO5)noc3-c3ccsc3)cc2)nc2ccccc12 | 13 | 4 | -14 | 94* | 96* | 0
O=C(Nc1ccc(N2CCOCC2)c(Cl)c1)c1cccc(-n2cnnc2)c1 | 23 | -1 | 1 | 3 | 0 | -3
CCCc1cc(=O)oc2c(C)c(OCC(=O)NCCCN3CCOCC3)ccc12 | 53* | -7 | 2 | 1 | 1 | -6
Cc1nn2c(C)c(C(=O)Nc3ccccc3)cnc2c1C#N | 51* | 2 | 1 | -1 | -1 | -8
COc1ccc(N2C(=O)/C(=C/c3ccc(C)o3)C(=O)NC2=S)cc1 | -4 | 0 | 51* | 4 | 3 | 8
NCCCCC1NC(=O)C(CCC(=O)O)NC(=O)c2cc([N+](=O)[O-])cc(I)c2NCCC(C(N)=O)NC1=O (centres undefined) | nt | nt | nt | -8 | 3 | nt
Cc1cccc(NC(=O)N2CCCC2)c1 | 52* | 0 | -2 | 8 | 4 | -1
C=CCC(CC(=O)NCCO)C(=O)NC(C)COC(=O)C(CC=C)Cc1ccc(F)cc1 (centres undefined) | nt | nt | nt | 6 | 6 | nt
N=c1c2c(ncn1CCN1CCOCC1)Oc1ccc3ccccc3c1C2c1ccccc1 (centres undefined) | 55* | -4 | 6 | -2 | 17 | 3
CC(=O)Nc1ccc(C2=CC(=O)CC(c3ccc(Cl)cc3)C2)cc1 (centres undefined) | nt | nt | nt | -2 | 3 | nt
C=C(C=O)C[C@@H]1C[C@H](O)C2OC3C[C@]4(C)OC5/C=C\CC6OC7C(CC=CCC6OC5CCCC4OC3CC2O1)OC1CC2OC3CC(=O)OC3C[C@@H](C)C[C@@]2(C)OC1C[C@@H]7C (some centres undefined) | -4 | nt | 95* | nt | nt | nt
NNc1nc(-c2ccccc2)c2cc(Br)ccc2n1 | 21 | -5 | 1 | 7 | 11 | -14
Oc1c(Cl)cc(Cl)cc1C=Nc1ccc(N2CCOCC2)cc1 | 60* | 1 | -13 | 8 | 8 | -8
COc1cc(C=CC(=O)O)cc(OC)c1OC | nt | nt | nt | 3 | 5 | nt
COC(=O)C1=C(c2ccc3ccccc3c2)CC2CCC1N2C (centres undefined) | nt | nt | nt | -3 | 1 | nt
O=C(CCC1CCCN(C(=O)c2ccccc2Cl)C1)N1CCN(c2ccccn2)CC1 (centres undefined) | 52* | -2 | 3 | 0 | 2 | 1
COc1ccc(C(=O)Nc2cccc(C(=O)NCc3ccccc3)c2)cc1 | 26 | -2 | -2 | 4 | 5 | 16

Compound activity deposited in PubChem BioAssay by several laboratories.
